In experiment [1] the target is T1, Methionyl-tRNA synthetase, putative (Leishmania donovani (strain BPK282A1)) (UniProt E9BF75).
T1 sequence (whole entry): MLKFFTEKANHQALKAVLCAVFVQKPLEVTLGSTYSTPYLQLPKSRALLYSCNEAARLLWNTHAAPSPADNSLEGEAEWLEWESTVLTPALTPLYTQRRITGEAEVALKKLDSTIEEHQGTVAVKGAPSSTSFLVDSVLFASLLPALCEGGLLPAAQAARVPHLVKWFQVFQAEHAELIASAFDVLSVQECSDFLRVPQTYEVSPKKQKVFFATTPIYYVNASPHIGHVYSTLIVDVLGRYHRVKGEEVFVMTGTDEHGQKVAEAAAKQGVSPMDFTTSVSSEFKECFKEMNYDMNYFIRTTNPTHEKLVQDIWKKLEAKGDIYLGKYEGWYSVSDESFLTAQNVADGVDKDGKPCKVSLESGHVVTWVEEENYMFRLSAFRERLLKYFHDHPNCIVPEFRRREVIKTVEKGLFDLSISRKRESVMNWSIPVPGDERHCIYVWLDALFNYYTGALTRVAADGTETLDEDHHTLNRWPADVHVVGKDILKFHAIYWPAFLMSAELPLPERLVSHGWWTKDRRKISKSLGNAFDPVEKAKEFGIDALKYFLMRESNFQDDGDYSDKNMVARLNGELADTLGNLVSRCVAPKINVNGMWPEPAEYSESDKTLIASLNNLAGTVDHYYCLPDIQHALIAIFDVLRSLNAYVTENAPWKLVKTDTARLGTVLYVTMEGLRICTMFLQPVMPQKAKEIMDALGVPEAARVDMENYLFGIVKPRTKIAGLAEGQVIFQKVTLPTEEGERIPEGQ
Kind of experiment: Leishmania donovani Methionine tRNA synthetase (LdMetRS):v7. Dose response assay. Type of experiment: functional. The arrangement: conc 80 nM, time 150 minutes.

In experiment [2] the target is Protein translocase subunit SecA (Escherichia coli (strain K12)) (UniProt P10408). Kind of experiment: Assay to Identify E. coli SecA ATPase Inhibitors. Type of experiment: functional. The arrangement: scale not given: direction of the effect not stated beside the values. The note with it: 30 µM.
Experiment [3] has as its target T2, Ubiquitin-activating enzyme e1, putative (Leishmania donovani (strain BPK282A1)) (UniProt E9BSI1).
T2 sequence (whole entry): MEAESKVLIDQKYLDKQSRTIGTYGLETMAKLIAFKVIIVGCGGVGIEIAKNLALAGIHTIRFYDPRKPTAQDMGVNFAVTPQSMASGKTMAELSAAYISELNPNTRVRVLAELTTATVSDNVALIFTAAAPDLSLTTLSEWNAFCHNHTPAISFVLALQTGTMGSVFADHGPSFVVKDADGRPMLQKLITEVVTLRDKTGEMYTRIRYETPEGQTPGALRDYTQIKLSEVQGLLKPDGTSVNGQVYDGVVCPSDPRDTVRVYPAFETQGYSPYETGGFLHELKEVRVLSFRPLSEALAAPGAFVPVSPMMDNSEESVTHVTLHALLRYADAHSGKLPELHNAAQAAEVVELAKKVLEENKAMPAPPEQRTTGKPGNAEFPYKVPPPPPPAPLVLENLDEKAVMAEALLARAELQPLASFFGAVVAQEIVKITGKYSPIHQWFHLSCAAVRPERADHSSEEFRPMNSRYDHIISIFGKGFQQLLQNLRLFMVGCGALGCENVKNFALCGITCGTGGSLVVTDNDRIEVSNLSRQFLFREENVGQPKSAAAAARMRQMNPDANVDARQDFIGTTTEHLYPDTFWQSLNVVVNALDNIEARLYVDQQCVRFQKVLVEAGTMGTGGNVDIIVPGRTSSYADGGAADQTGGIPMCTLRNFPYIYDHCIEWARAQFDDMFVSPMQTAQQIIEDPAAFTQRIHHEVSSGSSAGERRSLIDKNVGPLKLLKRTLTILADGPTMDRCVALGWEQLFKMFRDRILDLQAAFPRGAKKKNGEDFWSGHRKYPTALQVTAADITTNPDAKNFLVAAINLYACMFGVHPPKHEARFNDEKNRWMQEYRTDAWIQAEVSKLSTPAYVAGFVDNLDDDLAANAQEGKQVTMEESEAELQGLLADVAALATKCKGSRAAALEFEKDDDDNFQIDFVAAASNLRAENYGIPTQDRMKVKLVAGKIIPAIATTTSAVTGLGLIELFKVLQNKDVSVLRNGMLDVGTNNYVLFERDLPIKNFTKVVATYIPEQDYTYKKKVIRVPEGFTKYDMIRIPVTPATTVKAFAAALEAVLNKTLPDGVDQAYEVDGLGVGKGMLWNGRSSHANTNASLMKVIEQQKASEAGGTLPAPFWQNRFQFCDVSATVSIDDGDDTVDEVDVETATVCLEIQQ
Kind of experiment: Leishmania donovani Ubiquitin Activating Enzyme (LdE1). Type of experiment: functional. More on the design: scale not given: direction of the effect not stated beside the values. The note with it: 30 µM.

In experiment [4] the target is T3, Aspartate--tRNA(Asp/Asn) ligase (Mycobacterium tuberculosis (strain ATCC 25618 / H37Rv)) (UniProt P9WFW3). Note: in the data most compounds retested in dose-response had high values.
T3 sequence (whole entry): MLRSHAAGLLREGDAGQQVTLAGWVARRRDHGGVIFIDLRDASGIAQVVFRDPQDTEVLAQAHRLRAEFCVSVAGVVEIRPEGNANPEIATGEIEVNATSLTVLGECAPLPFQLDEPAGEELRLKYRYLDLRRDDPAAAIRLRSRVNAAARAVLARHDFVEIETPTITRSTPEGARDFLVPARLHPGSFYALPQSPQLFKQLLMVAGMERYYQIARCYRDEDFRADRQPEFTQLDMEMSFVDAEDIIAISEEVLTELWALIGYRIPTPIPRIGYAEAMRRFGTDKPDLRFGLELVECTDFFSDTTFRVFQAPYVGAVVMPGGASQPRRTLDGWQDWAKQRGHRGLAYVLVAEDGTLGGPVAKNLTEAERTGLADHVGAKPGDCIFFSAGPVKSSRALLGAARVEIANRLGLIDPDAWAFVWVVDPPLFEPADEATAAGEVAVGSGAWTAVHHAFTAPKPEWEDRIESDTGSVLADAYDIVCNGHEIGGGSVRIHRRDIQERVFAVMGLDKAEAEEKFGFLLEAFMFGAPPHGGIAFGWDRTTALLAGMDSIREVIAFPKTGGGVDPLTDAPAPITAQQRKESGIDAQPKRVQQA
Kind of experiment: Assay for Asp RNA synthetase-1 from Mycobacterium tuberculosis. The settings on record: 30 µM. The experiment is classed as functional. The arrangement: scale not given: direction of the effect not stated beside the values.

Experiment [5] addresses AMP-activated protein kinase, AMPK (Homo sapiens) (UniProt P54646+O43741+P54619+Q9UGJ0+Q9Y478+Q13131+Q9UGI9). Kind of experiment: AMP-dependent Kinase enzyme assay. An in vitro enzyme assay that detects ADP turnover that is directly proportional to AMPK activity. This uses naive AMPK that is activated during the assay with MK-8722. Type of experiment: functional. The arrangement: scale not given: direction of the effect not stated beside the values. The note with it: 30 µM.

Experiment [6] deals with Sialic acid-binding Ig-like lectin 9 (Homo sapiens) (UniProt Q9Y336). The experiment is described as follows: Hs-Siglec9 ALPHAscreen SOP 20170721. The arrangement: scale not given: direction of the effect not stated beside the values. The note with it: 10 µM. (Bead proximity is the source of the signal in Alpha formats.)
The next experiment concerns Trypanosoma cruzi. Kind of experiment: Trypanosoma cruzi phosphomannomutase and mannose-1-phosphate guanylyltransferase assay. Type of experiment: functional. The arrangement: scale not given: direction of the effect not stated beside the values. The settings on record: 10 µM.
Experiment [7] has as its target T4, Arginase-2, mitochondrial (Homo sapiens) (UniProt P78540).
T4 sequence (whole entry): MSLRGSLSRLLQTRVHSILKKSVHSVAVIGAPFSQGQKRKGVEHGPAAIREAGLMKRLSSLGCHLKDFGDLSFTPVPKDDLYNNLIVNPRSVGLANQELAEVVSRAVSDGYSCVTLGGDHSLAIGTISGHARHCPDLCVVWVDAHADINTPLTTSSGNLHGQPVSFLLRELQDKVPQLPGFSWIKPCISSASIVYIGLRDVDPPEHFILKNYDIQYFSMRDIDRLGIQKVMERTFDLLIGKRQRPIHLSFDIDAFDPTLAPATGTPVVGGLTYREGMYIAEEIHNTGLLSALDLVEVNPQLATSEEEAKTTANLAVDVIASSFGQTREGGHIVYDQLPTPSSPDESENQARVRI
Kind of experiment: in vitro enzyme assay to detect the production of urea directly proportional to the activity of Arginase II. The experiment is classed as functional. The arrangement: scale not given: in the data most compounds retested in dose-response had high values. The note with it: 33.3 µM.

Experiment [8] addresses T5, Proteasome subunit beta (Trypanosoma cruzi) (UniProt O96673).
T5 sequence (whole entry): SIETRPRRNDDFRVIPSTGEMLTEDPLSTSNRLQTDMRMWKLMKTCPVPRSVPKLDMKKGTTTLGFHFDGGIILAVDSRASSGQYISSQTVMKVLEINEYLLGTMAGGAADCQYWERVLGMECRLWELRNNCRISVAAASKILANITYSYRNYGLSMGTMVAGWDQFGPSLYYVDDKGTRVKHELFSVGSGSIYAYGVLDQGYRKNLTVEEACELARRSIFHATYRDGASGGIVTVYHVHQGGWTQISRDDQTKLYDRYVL
The experiment is described as follows: Trypanosoma cruzi proteasome chymotrypsin-like activity (TcProtChymo) assay. Type of experiment: functional. More on the design: scale not given: in the data most compounds retested in dose-response had high values. The settings on record: 9.37 µM.

For another experiment, the species on record is Homo sapiens. The experiment is described as follows: To identify inhibition of the IFN signalling (Jak-Stat) pathway via expression of an eGFP reporter gene under the control of an IFN-stimulated response element (ISRE) containing MxA promoter. Type of experiment: functional. More on the design: scale not given: direction of the effect not stated beside the values. The settings on record: 30 µM. A general note: A reporter such as luciferase makes a cellular process visible.

Experiment [9] deals with Shiga toxin 2 (Escherichia coli O157:H7) (UniProt P09385+P09386). Kind of experiment: E. coli 0.157:H7 Shiga Toxin SOP - stx2 screening assay. The experiment is classed as functional. The arrangement: scale not given: direction of the effect not stated beside the values. The note with it: 30 µM.
Experiment [10] addresses T6, Tyrosyl-tRNA synthetase, putative (Trypanosoma cruzi (strain CL Brener)) (UniProt Q4DSP6).
T6 sequence (whole entry): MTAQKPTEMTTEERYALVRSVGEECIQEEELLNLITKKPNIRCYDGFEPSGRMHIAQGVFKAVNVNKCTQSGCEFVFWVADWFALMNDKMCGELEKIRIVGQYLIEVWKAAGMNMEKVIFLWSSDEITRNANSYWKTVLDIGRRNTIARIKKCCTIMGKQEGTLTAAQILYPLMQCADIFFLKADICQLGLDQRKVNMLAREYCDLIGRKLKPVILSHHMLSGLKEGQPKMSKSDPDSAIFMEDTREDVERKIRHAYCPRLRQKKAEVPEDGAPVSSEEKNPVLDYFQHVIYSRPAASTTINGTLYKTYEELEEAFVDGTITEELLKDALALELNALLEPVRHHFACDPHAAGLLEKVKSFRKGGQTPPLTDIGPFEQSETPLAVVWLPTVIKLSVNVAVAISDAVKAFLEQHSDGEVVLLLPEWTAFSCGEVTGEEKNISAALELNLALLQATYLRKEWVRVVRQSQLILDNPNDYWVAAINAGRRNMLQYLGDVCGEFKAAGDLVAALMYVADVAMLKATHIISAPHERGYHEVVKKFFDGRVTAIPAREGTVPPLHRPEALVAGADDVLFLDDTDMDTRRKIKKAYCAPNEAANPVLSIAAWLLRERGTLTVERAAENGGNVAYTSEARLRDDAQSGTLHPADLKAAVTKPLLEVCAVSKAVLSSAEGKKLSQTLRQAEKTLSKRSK
Kind of experiment: Trypanosoma cruzi tyrosyl tRNA synthetase (TcYRS) _High Tyrosine SOP. Type of experiment: functional. The arrangement: scale not given: in the data most compounds retested in dose-response had high values. The note with it: 30 µM.

The target of experiment [11] is T6, Tyrosyl-tRNA synthetase, putative (Trypanosoma cruzi (strain CL Brener)). The experiment is described as follows: Trypanosoma cruzi tyrosyl tRNA synthetase (TcYRS) SOP. Type of experiment: functional. The arrangement: scale not given: direction of the effect not stated beside the values. The note with it: 30 µM.
Experiment [12] deals with Chromo domain-containing protein 1 (Saccharomyces cerevisiae (strain ATCC 204508 / S288c) (Baker's yeast)) (UniProt P32657). Kind of experiment: ScCHD-1 Enzyme Inhibition Assay. The experiment is classed as functional. More on the design: scale not given: in the data most compounds retested in dose-response had high values. The note with it: 30 µM.

This note sets out measurements from ChEMBL document CHEMBL3988442, “University of Dundee, Small-Polar-MMV Screening Library” (2021).

Each structure is given as a SMILES string. For part of these data: Entries with a potency or affinity are not part of this list.

Sequence of Protein translocase subunit SecA (Escherichia coli (strain K12)) (P10408 whole entry): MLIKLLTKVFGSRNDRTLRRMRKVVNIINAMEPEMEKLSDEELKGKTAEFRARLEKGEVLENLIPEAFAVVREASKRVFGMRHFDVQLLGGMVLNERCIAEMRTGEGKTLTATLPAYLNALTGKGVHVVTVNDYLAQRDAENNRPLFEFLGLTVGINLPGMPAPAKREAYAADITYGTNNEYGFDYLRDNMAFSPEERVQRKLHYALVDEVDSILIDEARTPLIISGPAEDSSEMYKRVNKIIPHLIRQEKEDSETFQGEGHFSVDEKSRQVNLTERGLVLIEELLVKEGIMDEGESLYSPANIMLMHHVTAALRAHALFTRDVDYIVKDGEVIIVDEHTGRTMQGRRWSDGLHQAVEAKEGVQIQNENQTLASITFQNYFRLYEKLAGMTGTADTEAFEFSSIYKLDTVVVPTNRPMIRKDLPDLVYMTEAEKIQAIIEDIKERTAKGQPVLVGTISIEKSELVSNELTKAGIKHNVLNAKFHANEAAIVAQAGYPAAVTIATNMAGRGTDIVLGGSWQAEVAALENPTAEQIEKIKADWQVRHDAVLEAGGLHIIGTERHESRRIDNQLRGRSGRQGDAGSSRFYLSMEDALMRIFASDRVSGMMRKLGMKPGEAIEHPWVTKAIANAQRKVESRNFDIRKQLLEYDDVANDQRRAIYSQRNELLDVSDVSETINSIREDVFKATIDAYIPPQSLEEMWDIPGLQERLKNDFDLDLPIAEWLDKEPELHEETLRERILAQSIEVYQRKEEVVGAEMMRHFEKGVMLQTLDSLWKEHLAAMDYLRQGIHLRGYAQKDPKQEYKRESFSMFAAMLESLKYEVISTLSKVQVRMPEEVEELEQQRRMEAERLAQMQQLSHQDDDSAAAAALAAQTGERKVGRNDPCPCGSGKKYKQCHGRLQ
Sequence of Sialic acid-binding Ig-like lectin 9 (Homo sapiens) (Q9Y336 whole entry): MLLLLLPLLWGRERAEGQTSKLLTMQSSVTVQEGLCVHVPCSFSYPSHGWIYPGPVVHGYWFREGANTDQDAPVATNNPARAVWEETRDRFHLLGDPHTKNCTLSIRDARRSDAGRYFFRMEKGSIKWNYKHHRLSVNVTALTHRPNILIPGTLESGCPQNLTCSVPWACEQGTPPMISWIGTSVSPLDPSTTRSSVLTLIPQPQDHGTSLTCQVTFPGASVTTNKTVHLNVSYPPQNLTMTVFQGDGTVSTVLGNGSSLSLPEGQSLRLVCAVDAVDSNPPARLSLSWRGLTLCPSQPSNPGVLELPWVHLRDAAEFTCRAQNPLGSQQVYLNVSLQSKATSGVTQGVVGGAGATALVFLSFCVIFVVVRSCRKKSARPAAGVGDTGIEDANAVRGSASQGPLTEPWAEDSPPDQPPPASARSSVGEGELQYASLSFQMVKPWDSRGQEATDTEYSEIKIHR
Sequence of Chromo domain-containing protein 1 (Saccharomyces cerevisiae (strain ATCC 204508 / S288c) (Baker's yeast)) (P32657 whole entry, the tested form may be a part): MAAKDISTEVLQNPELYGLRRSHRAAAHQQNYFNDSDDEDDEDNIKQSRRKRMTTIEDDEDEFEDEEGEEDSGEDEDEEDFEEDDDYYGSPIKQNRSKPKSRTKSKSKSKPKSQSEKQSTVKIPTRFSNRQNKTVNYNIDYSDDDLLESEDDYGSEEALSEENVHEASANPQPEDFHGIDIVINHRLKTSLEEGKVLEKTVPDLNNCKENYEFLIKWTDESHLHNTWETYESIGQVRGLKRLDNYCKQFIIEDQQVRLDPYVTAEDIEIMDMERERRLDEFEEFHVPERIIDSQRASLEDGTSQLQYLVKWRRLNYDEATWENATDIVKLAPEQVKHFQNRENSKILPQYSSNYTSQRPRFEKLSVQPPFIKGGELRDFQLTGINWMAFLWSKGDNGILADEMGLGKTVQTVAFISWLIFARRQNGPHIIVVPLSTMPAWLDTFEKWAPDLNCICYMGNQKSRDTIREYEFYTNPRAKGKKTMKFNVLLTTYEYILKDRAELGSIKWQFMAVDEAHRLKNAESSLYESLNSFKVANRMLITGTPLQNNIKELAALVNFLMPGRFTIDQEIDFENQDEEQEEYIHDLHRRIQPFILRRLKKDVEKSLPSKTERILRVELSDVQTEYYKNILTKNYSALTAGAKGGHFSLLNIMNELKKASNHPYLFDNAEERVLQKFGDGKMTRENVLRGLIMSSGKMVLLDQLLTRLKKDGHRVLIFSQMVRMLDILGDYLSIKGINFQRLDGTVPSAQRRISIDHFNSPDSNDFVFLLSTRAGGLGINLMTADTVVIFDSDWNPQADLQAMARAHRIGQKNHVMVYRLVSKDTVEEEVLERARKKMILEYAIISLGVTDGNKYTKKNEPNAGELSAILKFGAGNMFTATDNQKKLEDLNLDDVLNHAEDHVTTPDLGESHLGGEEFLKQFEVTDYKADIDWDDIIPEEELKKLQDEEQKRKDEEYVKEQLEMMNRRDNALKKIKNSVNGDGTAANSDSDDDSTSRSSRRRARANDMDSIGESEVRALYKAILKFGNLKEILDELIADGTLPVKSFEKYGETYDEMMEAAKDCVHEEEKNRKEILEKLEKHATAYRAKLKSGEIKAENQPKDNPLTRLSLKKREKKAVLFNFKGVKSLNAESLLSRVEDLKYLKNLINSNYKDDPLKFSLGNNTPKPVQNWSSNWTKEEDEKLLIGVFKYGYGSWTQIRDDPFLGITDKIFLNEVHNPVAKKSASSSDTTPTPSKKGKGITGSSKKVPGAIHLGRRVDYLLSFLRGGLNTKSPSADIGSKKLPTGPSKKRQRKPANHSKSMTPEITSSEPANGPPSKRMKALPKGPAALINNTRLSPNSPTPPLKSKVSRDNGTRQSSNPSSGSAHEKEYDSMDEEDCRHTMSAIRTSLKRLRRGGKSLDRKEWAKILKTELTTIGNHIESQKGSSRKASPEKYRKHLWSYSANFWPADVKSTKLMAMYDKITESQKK

Consider `OCCN1CCC(F)(F)C2(CCN(c3cccnc3)C2)C1` (stereo not given), for which the PXC50 in [1] (MAX_EFFECT 6.355140187) and in experiment [1] (MAX_EFFECT 7.256235828) was less than 4 in each case.

For `c1csc(CN2CC[C@H]3C[C@H](c4ccncn4)O[C@@H]3C2)c1`, the Percent Effect was 2.89% in experiment [2]; 13% in [3]; 2.7% in experiment [4]; 9.99% in [5]; -6.78% in experiment [6]; -7.99% in the experiment with Trypanosoma cruzi. In addition, the Percent Effect in [7] was 5.81%; in experiment [8], 19.7%; in the experiment listed under Homo sapiens, 13.8%; in experiment [9], -7.55%; in experiment [10], 2.12%; in [11], 6.41%. Also, the Percent Effect in [12] was -8.13%.
